Assay results from PubChem BioAssay AID492997 (Johns Hopkins Ion Channel Center, 2010).
About 2,000 (41%) of roughly 4,900 compounds were called active.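 Rule for the calls: active = thallium signal drop beyond 5 SD of the untreated control mean, on both duplicate plates; inactive = the rest.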 The set was probably picked from earlier hits. A selection follows.

Assay: nonspecific activity without KCNK9 expression – cell-based, second counter screen, non-induced KCNK9-HEK293, counter-screen for KCNK9 inhibitor project, confirmation (AID 492997);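 for inhibition: plate controls were buffer only IC0 wells for no effect and SID17386958 at its maximal inhibitory level for full effect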
Settings: non-induced KCNK9-HEK293, FluxOR thallium flux, at 10 µM; active compounds read high
For `CC1=CC(C)(C)N(C(=O)CSc2nnc(-c3ccccc3)o2)c2ccc(C)cc21`, the inhibition was “inactive”. For `O=C(CC(NC(=O)c1ccccc1)c1ccccc1)Nc1ccc(F)c(F)c1` (centres undefined), the inhibition was 37% (active). In the case of `CCCC(=O)n1nc(NCc2ccc(OC)cc2)nc1NCc1ccc(OC)cc1`, the inhibition is reported as “inactive”. In the case of `CCOC(=O)Cc1cc(=O)[nH]c(=O)[nH]1`, the inhibition is reported as “inactive”. In the case of `CCOc1ccc(OCc2ccc(C(=O)Nc3cccc(C)n3)o2)cc1`, the inhibition is reported as “inactive”. With `C=CCc1cc(S(=O)(=O)c2ccc(O)c(CC=C)c2)ccc1O` the inhibition was 26% (active). For `O=C(Nc1cc(Cl)cc(Cl)c1)C(NCCCO)c1ccccc1` (centres undefined), the inhibition was 29% (active). For `O=C(NCc1ccco1)c1ccc(NS(=O)(=O)c2cccc([N+](=O)[O-])c2)cc1`, the inhibition was “inactive”. For `Cc1ccc(-c2csc(NCCc3nc4cc(Cl)c(Cl)cc4n3CCOCCO)n2)cc1`, the inhibition was 36% (active). For `O=C(Nn1c(SCc2ccc([N+](=O)[O-])cc2)nc2ccccc2c1=O)c1ccc(F)cc1`, the inhibition was “inactive”. For `Clc1ccc(Cl)c(Oc2ccc(Oc3nc(Cl)ccc3Cl)cc2)n1`, the inhibition was “inactive”. In the case of `CC(C)(C)C1CCC(C(=O)NCC(c2cccs2)N2CCOCC2)CC1` (centres undefined), the inhibition is reported as “inactive”. In the case of `CCC1=NN(C(=O)Cc2ccc([N+](=O)[O-])cc2)C(O)(c2ccc(Br)cc2)C1` (centres undefined), the inhibition is reported as 28.5% (active). In the case of `CSc1cccc(NC(=S)N(C(C)C)C(C)c2ccccn2)c1` (centres undefined), the inhibition is reported as 24.5% (active). In the case of `Brc1ccc(C2CC(c3ccccc3)=Nc3ccccc3N2)cc1` (centres undefined), the inhibition is reported as 34.5% (active). In the case of `Cc1ccc2c(c1)N(C(=O)CCC(=O)N1CCc3ccccc3C1)CCO2`, the inhibition is reported as “inactive”. With `Cc1cccc(NC(=O)c2sc3nc4c(c(-c5ccco5)c3c2N)CCC4)c1` the inhibition was 38.5% (active). With `O=C(Oc1ccc(Br)cc1C(=S)N1CCOCC1)c1cccc([N+](=O)[O-])c1` the inhibition was “inactive”. In the case of `Cc1ccccc1CSc1nnc(CCCCCNC(=O)OC(C)(C)C)o1`, the inhibition is reported as 22% (active). With `Cc1ccc(S(=O)(=O)N2CCN(C(=O)COC(=O)c3c(C)cc(C)cc3C)CC2)c(C)c1` the inhibition was “inactive”. In the case of `O=C(Nc1ccccc1[N+](=O)[O-])C1C(c2ccccc2)=C1c1ccccc1`, the inhibition is reported as 26% (active). With `CCCCOC(=O)CCCc1ccc([N+](=O)[O-])cc1[N+](=O)[O-]` the inhibition was “inactive”. For `CCOC(=O)c1c(NC(=O)CCCN2CCOCC2)sc2c1CC(C)(C)OC2`, the inhibition was “inactive”. For `O=C(NC(=S)Nc1ccccc1C(=O)O)c1ccc(-c2ccc(Br)cc2)o1`, the inhibition was “inactive”. For `Cc1ccc(CN(N=Nc2nonc2N)c2nonc2N)c(C)c1`, the inhibition was 43.5% (active). With `CCC/C=C(\CCC)C(NC(=O)Cc1ccccc1)c1ccc(C(=O)OC)cc1` (centres undefined) the inhibition was 53% (active). With `O=C1c2ccccc2S(=O)(=O)N1CC(O)Cn1c2ccccc2c2ccccc21` (centres undefined) the inhibition was “inactive”. In the case of `O=C(N/N=C/c1ccccn1)c1cccc(NC(=O)c2ccc(Cl)cc2)c1`, the inhibition is reported as 22.5% (active). For `Cc1ccnc(N2CCN(C(=O)CSc3nc4ccccc4nc3N3CCCCC3)CC2)c1`, the inhibition was “inactive”. For `CCCC1=Nc2cc(C(=O)NCc3ccco3)ccc2Sc2ccccc21`, the inhibition was 39.5% (active). With `Cc1[nH]c2ccccc2c1CCN(Cc1cccs1)C(=S)NC(C)(C)C` the inhibition was “inactive”. For `Cc1cccc(NC(=O)CN2CCCN(S(=O)(=O)c3ccc(Br)s3)CC2)c1`, the inhibition was 39.5% (active). In the case of `O=C(CNCCC1=CCCCC1)Nc1ccccc1N1CCCCCC1`, the inhibition is reported as 38.5% (active). With `COC(=O)c1cccc(C(=O)N2CCCC(Nc3ccc4c(c3)OCCO4)C2)c1` (centres undefined) the inhibition was “inactive”. With `CC1CCN(C(=S)c2ccc(-c3ccc(Cl)cc3Cl)o2)CC1` the inhibition was “inactive”. With `O=C1CC(c2ccccc2)=NN1c1ccc([N+](=O)[O-])cc1` the inhibition was “inactive”. In the case of `CCN(CC)S(=O)(=O)c1ccc(N(C)Cc2ccc(C(F)(F)F)cc2)nc1`, the inhibition is reported as 39.5% (active). In the case of `Cc1ccc(OCc2cc(C(=O)N(C)CCc3ccccc3)no2)cc1C`, the inhibition is reported as “inactive”. For `COc1cccc(COC(=O)C2CCN(S(=O)(=O)c3ccc(Cl)cc3)CC2)c1OC`, the inhibition was “inactive”. With `Cc1cccc2cc(CN(Cc3nnnn3Cc3ccccc3)C3CCCC3)c(=O)[nH]c12` the inhibition was “inactive”. With `CCOC(=O)c1cc2sccc2n1Cc1ccc(C#N)cc1` the inhibition was 53% (active). In the case of `COc1ccc(/C=C2\CCc3ccccc3C2=O)c(OC)c1OC`, the inhibition is reported as “inactive”. For `Cc1nc(N2CCN(c3ccccn3)CC2)c2c(C)c(C(=O)Nc3ccc(F)c(Cl)c3)sc2n1`, the inhibition was 24.5% (active). In the case of `Fc1ccc(Cn2nnnc2C(c2cccs2)N2CCCCCC2)cc1` (centres undefined), the inhibition is reported as 30.5% (active). In the case of `COCCN(C(=S)Nc1cccc(Cl)c1C)C(C)c1ccco1` (centres undefined), the inhibition is reported as “inactive”. For `CC1(C)CC(=O)CC2(C1)NCC(c1ccccc1Cl)c1c2[nH]c2ccccc12` (centres undefined), the inhibition was 33% (active). For `O=C(Nc1ccc2c(c1)CCC2)c1cccc(S(=O)(=O)Nc2ccccc2Cl)c1`, the inhibition was “inactive”. In the case of `O=C(Nc1nnc(SCc2ccc(Cl)cc2Cl)s1)C1COc2ccccc2O1` (centres undefined), the inhibition is reported as “inactive”. In the case of `COc1ccc(NC(=O)CN(C)CC(=O)Nc2cccc(C(F)(F)F)c2)cc1`, the inhibition is reported as “inactive”. In the case of `O=C(Cc1ccccc1)n1nc(-c2ccccc2)nc1NCc1ccco1`, the inhibition is reported as 33% (active). With `O=C(NC1Cc2ccccc2C1)c1cc(COc2cccc(C(F)(F)F)c2)on1` the inhibition was 28% (active). With `Cc1ccc(C2=NN(C)c3nc4ccccc4n3C2)cc1` the inhibition was “inactive”. With `Cc1cc2ccccn2c1C(=O)c1cccc(F)c1` the inhibition was “inactive”. For `CCOC(=O)C1=C(C)Nc2sc(C(=O)c3ccc(Br)cc3)c(N)c2C1c1ccc(C(=O)OC)cc1` (centres undefined), the inhibition was 32.5% (active). With `COc1ccc(C(=O)C2CCCN(C(=O)c3cc(C)on3)C2)cc1F` (centres undefined) the inhibition was “inactive”. With `O=c1cc(CN2CCN(c3cccc(Cl)c3)CC2)c2cc3c(cc2o1)CCCC3` the inhibition was “inactive”. With `CN(C)c1ccc(C(CNC(=O)c2ccc(F)cc2)c2c[nH]c3ccccc23)cc1` (centres undefined) the inhibition was 39% (active). With `CCOc1ccc(C2c3[nH]c4ccccc4c3CCN2Cc2cccn2-c2ncccn2)cc1` (centres undefined) the inhibition was 25.5% (active). In the case of `C=CCOc1ccc(/C=N/NC(=O)C(C)Sc2ccccn2)cc1OCC` (centres undefined), the inhibition is reported as 39% (active). For `COc1cccc(-c2cnc(OC(C)(C)C)nc2OC(C)(C)C)c1`, the inhibition was “inactive”. For `CCOC(=O)[C@@H]1[C@H]2COc3ccc(Br)cc3[C@H]2N2C(=O)N(c3ccc(Cl)cc3)C(=O)[C@@]12C`, the inhibition was 36% (active). In the case of `Cc1cc(C=O)c(C)n1-c1ccc(NC2CCCCC2)c([N+](=O)[O-])c1`, the inhibition is reported as 55% (active). For `COc1ccc(C(=O)Nc2ccccc2C(=O)N/N=C/c2ccccc2OC)cc1`, the inhibition was 31% (active). For `COc1ccc(Nc2ncnc3sc(-c4ccccc4)cc23)c(OC)c1`, the inhibition was “inactive”.
